HSF1 inh: HSF1 inhibition | 0.77% of 300,000 active | activity change, negative = inhibition, % at 7.5 µM (by protocol) | AID 2098 | NIH3T3-HGL HSE-luciferase, MG132-induced, luminescence 8 h; hits give low values;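 active means more than half of replicate wells show activity change below -50%, luminescence cut by over half; inconclusive means some wells, but at most half, below -50%; inactive means no replicate well below -50%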;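 further: luciferase reports HSF-1 transcriptional activity via heat shock element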
MITF act: increases MITF-driven TRPM1 promoter luciferase signal. AID 588334. SK-MEL-5 TRPM1-promoter luciferase, 24 h; % of positive control, neutral wells = 0. 0.75% of 300,000 active. activation, % at 12.5 µM;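 active means mean activation of at least 80% with every replicate also reaching 80%; inconclusive means mean reaches 80% but some replicate falls short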
Wnt bcat act: Wnt/beta-catenin pathway activation. Wnt/beta-catenin reporter cell assay, activator, plate reader. activation, % at 9.35 µM. 1.2% of 300,000 active. AID 743398; in the data active means activation above about 30%, passing the limit was not always enough; inconclusive means no clear call, values can overlap the other calls
esBAF inh: inhibitors of esBAF chromatin remodeling in mouse ES cells | Bmi1-luciferase knock-in reporter, 24 h; 100% = twice the neutral-well signal | reporter increase, % at 12.5 µM | 2% of 350,000 active | AID 602393; in the data active means activation above about 40%; inconclusive means no clear call, values can overlap the other calls;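 further: a rise in the Bmi1 reporter signal indicates esBAF inhibition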
HSF-1 act: increases HSF-1 driven luciferase reporter signal; 1.7% of 300,000 active; activation, % at 9 µM; NIH3T3-HGL HSF-1 luciferase reporter, MG132, 8 h; 100% = twice DMSO control signal; AID 504408;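 active means mean replicate activation of at least 50% with a set share of replicates each reaching 50%; inconclusive means only one of those two conditions met; inactive means mean below 50% and too few replicates reaching it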
Hits are given with their value. Only some compounds are listed: those with a hit (about 3.8% of all), similar ones and a draw of the others.

How did CCCCNC(=O)CNC(=S)N(Cc1ccccc1)Cc1cccs1 do in these assays?
HSF1 inh: -71; MITF act: inactive; Wnt bcat act: inactive; HSF-1 act: inactive

How did COCC(=O)Nc1ccc2c(c1)C(=O)N(C)[C@H]1CC[C@@H](CC(=O)NCC(F)(F)F)O[C@H]1CO2 do in these assays?
esBAF inh: inactive

How did COc1ccc(-c2noc(-c3ccco3)n2)cc1OC do in these assays?
HSF1 inh: inactive; MITF act: inconclusive; Wnt bcat act: 50; HSF-1 act: inactive

How did COc1ccc(NC(=O)Nc2ccc3c(c2)C(=O)N(C)C[C@@H](OC)[C@@H](C)CN[C@@H](C)CO3)cc1 do in these assays?
esBAF inh: inactive

How did Cc1ccc(C)c(OCc2nc(-c3cccnc3)no2)c1 do in these assays?
HSF1 inh: inactive; MITF act: inactive; esBAF inh: inactive; HSF-1 act: inactive

How did COC(=O)c1ccc(NC(=O)c2ccc3nc(C)sc3c2)cc1 do in these assays?
HSF1 inh: -68; Wnt bcat act: inactive; esBAF inh: inactive; HSF-1 act: inactive

Results for COc1ccc2c(c1)CC/C2=N\OC(=O)c1cccc(C)c1 ?
HSF1 inh: inactive; MITF act: inactive; Wnt bcat act: inactive; HSF-1 act: 65

How did Nc1cccc2cc(-c3ccccc3)oc12 do in these assays?
MITF act: 115; Wnt bcat act: inactive; esBAF inh: 91

How did Cn1cc(C(=O)N/N=C/c2ccc3c(c2)OCO3)c2ccccc21 do in these assays?
HSF1 inh: inactive; Wnt bcat act: inactive; HSF-1 act: inactive

How did COc1ccc(-c2coc3cc(OC)cc(O)c3c2=O)cc1 do in these assays?
HSF1 inh: inactive; MITF act: 96; HSF-1 act: 56

What do the screens show for `C[C@H](O)C#Cc1ccc2c(c1)O[C@H](CN(C)C(=O)Nc1ccccc1)[C@H](C)CN([C@@H](C)CO)S2(=O)=O`?
esBAF inh: inactive

What do the screens show for `O=C(Nc1ccc(F)cc1)C1CC2CCC1C2` (configuration not stated)?
HSF1 inh: inactive; Wnt bcat act: inactive; esBAF inh: inactive; HSF-1 act: inactive

What do the screens show for `Cc1cc(C)c(S(=O)(=O)Nc2ccc(N(C)C)cc2)c(C)c1-n1cnnn1`?
HSF1 inh: -65; MITF act: inactive; Wnt bcat act: inactive; esBAF inh: inactive; HSF-1 act: inactive

How did Cc1ccccc1C(=O)NC[C@@H]1CCCN2CCCC[C@H]12 do in these assays?
HSF1 inh: -56; MITF act: inactive; Wnt bcat act: inactive; esBAF inh: inactive; HSF-1 act: inactive

Results for CC1CCCN(C(=O)C2CCN(S(=O)(=O)c3ccccc3)CC2)C1 (configuration not stated) ?
MITF act: inactive; Wnt bcat act: inactive; esBAF inh: inactive

What do the screens show for `O=C(NC1CCCCC1)c1cc(-c2ccc(F)cc2)on1`?
HSF1 inh: inactive; Wnt bcat act: inactive; esBAF inh: 59; HSF-1 act: 54

How did Cc1nc2ccccc2c2oc(C(=O)NCc3ccccn3)cc12 do in these assays?
HSF1 inh: inactive; MITF act: inactive; Wnt bcat act: inactive; esBAF inh: inactive; HSF-1 act: 52

What do the screens show for `C[n+]1c(-c2ccccc2)sc([S-])c1-c1ccccc1`?
HSF1 inh: inactive; Wnt bcat act: 44.5; HSF-1 act: inactive

How did CCC1(C)N=C(N)Nc2nc3cc(C)c(C)cc3n21 (configuration not stated) do in these assays?
HSF1 inh: inactive; MITF act: inactive; Wnt bcat act: inactive; esBAF inh: inactive; HSF-1 act: 71

How did Cc1cc(OCC(=O)N(C)C2CCCCC2)ccc1Cl do in these assays?
HSF1 inh: inactive; MITF act: inactive; Wnt bcat act: 60; esBAF inh: inactive; HSF-1 act: inactive

How did O=c1[nH]c(S)nc2sc3c(c12)CCCC3 do in these assays?
HSF1 inh: inactive; esBAF inh: inactive; HSF-1 act: inactive

Results for COc1ccc(C(=O)Nn2c(SCC(=O)c3ccc(Cl)cc3)nc3ccccc3c2=O)cc1 ?
HSF1 inh: -71; MITF act: inactive; Wnt bcat act: inactive; esBAF inh: inactive; HSF-1 act: inactive

Results for O=C(Nc1cccc(O)c1)c1cc(-c2cccs2)on1 ?
HSF1 inh: inactive; MITF act: 88; Wnt bcat act: inactive; esBAF inh: 81; HSF-1 act: inactive

How did CN(C)c1ccc(NC(=O)Nc2csc3ccccc23)cc1 do in these assays?
HSF1 inh: inactive; Wnt bcat act: inactive; HSF-1 act: inactive

What do the screens show for `CCC(=O)N(C)C[C@@H]1Oc2ncc(-c3ccccc3C)cc2C(=O)N([C@H](C)CO)C[C@@H]1C`?
esBAF inh: inactive

What do the screens show for `Cc1nn(-c2ccc(Cl)cc2)c(=O)c2ccccc12`?
HSF1 inh: inactive; MITF act: inactive; Wnt bcat act: inconclusive; HSF-1 act: inactive

Results for Clc1cccc(/C=N/Nc2ncnc3ccccc23)c1 ?
HSF1 inh: inactive; esBAF inh: 53; HSF-1 act: inactive

What do the screens show for `Cc1nn(-c2ccc3ccccc3c2)c(=O)c2ccccc12`?
HSF1 inh: inactive; MITF act: inactive; Wnt bcat act: 61; HSF-1 act: inactive

How did Cc1cccc(NCc2ccc(O)c3ncccc23)c1C do in these assays?
HSF1 inh: -63; MITF act: inactive; Wnt bcat act: inactive; HSF-1 act: inactive

What do the screens show for `Cc1ccc(N(CC(=O)NCCSCc2ccco2)S(C)(=O)=O)cc1`?
HSF1 inh: -54; MITF act: inactive; Wnt bcat act: inactive; esBAF inh: inactive; HSF-1 act: inactive

What do the screens show for `CC1Cc2ccccc2N1C(=O)/C=C/c1cccc(F)c1` (configuration not stated)?
HSF1 inh: inactive; MITF act: 96; Wnt bcat act: inactive; esBAF inh: 90; HSF-1 act: 70

How did Cc1cc2nc(-c3cccc(NC(=O)c4ccc(Br)o4)c3)oc2cc1C do in these assays?
HSF1 inh: inactive; MITF act: inactive; esBAF inh: inactive; HSF-1 act: inactive

How did Cc1ccnc(NC(=O)c2ccc3c(c2)OCO3)c1 do in these assays?
HSF1 inh: inactive; MITF act: inactive; Wnt bcat act: inactive; esBAF inh: inactive; HSF-1 act: inactive

Results for CC=Cc1ccc2n(c1=O)C[C@@H]1[C@@H](CO)[C@H](C(=O)NCCC)[C@H]2N1CC1CCCC1 (mixture of isomers) ?
esBAF inh: inactive

What do the screens show for `O=C(C[C@H]1C[C@@H]2c3cc(NC(=O)C4CCOCC4)ccc3O[C@@H]2[C@@H](CO)O1)NC1CCCC1`?
esBAF inh: inactive

What do the screens show for `O=C(Nc1cccnc1Cl)c1ccc2c(Cl)c3c(nc2c1)CCC3`?
HSF1 inh: inactive; MITF act: inactive; Wnt bcat act: inconclusive; HSF-1 act: inactive

What do the screens show for `O=C(N[C@H]1C=C[C@@H](CC(=O)N2CCOCC2)O[C@@H]1CO)c1ccc2c(c1)OCO2`?
esBAF inh: inactive

High-throughput results (PubChem BioAssay)
